The sample as a whole holds a higher share of hits than the screen did.
mHTT-CaM PPI inh: inhibitors of human mutant huntingtin-calmodulin interaction | P42858 | AlphaScreen His-mHTT/GST-CaM binding, luminescence | inhibition, % at 15 µM | 3.6% of 190,000 active | AID 1671202;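 further: 0% = both proteins with DMSO and 100% = one protein alone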
Target sequence (P42858 whole entry, looked up, stated change not applied): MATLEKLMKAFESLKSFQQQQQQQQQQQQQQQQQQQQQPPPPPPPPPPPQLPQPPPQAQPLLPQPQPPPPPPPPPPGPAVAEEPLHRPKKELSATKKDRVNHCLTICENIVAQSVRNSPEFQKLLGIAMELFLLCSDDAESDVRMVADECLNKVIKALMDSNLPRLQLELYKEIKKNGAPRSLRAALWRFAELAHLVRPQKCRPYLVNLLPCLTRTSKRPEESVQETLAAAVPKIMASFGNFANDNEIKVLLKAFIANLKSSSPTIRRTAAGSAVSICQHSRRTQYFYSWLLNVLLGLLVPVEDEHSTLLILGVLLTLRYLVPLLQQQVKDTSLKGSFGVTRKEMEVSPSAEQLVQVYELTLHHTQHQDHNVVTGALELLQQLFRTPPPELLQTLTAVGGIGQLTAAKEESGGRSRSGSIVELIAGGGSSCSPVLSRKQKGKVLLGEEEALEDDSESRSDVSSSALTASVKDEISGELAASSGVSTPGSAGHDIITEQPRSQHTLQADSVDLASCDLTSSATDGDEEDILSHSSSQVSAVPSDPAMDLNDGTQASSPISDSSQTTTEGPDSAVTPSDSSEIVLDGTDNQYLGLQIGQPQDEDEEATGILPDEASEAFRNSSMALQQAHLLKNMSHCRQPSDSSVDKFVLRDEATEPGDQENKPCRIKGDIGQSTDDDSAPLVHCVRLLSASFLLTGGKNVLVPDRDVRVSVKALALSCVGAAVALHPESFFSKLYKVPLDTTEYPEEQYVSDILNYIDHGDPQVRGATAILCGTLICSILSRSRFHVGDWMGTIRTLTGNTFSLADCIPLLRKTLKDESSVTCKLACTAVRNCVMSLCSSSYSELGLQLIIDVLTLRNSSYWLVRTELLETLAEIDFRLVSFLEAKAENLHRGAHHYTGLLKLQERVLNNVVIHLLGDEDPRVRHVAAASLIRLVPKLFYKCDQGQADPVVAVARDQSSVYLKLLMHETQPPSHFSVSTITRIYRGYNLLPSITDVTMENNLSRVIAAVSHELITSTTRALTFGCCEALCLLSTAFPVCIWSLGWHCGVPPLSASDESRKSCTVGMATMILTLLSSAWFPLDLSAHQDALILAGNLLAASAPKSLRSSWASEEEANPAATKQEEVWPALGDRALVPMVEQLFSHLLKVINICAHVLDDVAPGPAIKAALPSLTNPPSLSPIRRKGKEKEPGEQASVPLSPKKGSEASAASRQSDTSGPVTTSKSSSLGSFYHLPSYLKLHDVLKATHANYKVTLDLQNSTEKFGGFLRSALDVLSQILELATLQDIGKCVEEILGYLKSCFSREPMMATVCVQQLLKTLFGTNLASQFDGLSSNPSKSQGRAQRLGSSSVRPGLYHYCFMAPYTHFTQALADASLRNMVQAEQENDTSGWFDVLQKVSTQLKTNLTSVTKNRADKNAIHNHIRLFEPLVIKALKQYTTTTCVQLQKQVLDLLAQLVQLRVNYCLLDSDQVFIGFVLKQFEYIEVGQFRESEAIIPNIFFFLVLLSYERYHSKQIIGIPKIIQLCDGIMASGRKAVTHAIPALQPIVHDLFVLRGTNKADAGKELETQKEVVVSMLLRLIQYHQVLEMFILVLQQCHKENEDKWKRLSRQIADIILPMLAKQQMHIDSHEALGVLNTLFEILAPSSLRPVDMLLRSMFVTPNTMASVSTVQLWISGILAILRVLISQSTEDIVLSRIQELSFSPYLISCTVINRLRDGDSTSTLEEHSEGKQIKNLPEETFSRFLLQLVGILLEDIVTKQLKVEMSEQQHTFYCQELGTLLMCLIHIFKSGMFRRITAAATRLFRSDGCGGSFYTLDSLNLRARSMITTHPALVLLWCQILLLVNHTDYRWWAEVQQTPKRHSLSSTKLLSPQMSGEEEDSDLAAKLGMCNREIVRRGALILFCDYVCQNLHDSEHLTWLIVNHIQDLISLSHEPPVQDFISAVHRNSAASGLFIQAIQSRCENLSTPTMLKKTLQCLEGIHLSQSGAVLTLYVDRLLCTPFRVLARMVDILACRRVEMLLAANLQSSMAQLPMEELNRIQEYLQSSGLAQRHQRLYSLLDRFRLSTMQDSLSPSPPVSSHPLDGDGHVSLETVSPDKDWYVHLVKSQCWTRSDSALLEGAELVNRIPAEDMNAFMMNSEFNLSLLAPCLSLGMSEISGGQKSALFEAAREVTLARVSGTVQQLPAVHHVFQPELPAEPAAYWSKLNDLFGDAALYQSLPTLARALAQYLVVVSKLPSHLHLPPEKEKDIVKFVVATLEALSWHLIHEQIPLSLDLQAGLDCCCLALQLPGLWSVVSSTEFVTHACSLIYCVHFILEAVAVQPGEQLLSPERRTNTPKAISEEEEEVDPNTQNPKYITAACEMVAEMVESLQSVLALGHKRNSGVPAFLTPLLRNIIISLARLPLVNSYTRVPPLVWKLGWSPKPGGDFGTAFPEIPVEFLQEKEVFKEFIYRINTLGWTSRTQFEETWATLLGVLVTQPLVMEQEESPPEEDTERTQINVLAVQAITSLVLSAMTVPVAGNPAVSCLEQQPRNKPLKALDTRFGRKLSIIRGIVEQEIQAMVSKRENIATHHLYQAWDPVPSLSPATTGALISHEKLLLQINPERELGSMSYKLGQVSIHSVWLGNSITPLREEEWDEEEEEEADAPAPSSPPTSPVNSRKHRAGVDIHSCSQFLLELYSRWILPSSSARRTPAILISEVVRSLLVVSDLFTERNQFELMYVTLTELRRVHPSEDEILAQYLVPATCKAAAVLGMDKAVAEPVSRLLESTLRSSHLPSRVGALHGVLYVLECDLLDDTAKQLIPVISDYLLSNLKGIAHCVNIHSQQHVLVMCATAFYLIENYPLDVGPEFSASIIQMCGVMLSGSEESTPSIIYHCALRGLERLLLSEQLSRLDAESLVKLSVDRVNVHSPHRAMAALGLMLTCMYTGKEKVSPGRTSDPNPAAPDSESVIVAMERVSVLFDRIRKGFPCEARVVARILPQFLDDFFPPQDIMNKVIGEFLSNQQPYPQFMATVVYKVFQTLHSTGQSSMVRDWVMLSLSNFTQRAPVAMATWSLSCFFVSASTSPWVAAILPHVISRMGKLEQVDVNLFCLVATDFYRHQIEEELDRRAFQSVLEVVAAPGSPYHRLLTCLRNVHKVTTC
Pf apPOL inh: Pf-apPOL DNA polymerase inhibition; 0.25% of 210,000 active; Recombinant Pf-apPOL, molecular beacon fluorescence, 1.5 h; inhibition, % at 10 µM
An asterisk follows results filed as active; ! = repeats disagree. No stated cut-off is given here; in the data, active means inhibition above about 50%; inactive means the rest.

COc1ccc(C2CC(c3cc(Cl)ccc3O)=NN2)cc1OC (stereo not drawn) was read as mHTT-CaM PPI inh 74* and Pf apPOL inh -3.
`Cc1ccnc(N2CCCC(C(=O)NCCCN3CCCc4ccccc43)C2)n1` (stereo not drawn) gave mHTT-CaM PPI inh 52* and Pf apPOL inh 6.
CCn1c(-c2ccc(OC)c(F)c2)csc1=Nc1ccccc1 was read as mHTT-CaM PPI inh 72* and Pf apPOL inh -3.
Screening CN(CC(=O)Nc1ccc(F)c(Cl)c1)S(=O)(=O)c1ccc2[nH]c3c(c2c1)CCCC3 returned mHTT-CaM PPI inh 66* and Pf apPOL inh -7.
`CCN1CCN(c2cc(-c3nc(-c4ccccc4)no3)c3ccccc3n2)CC1` gave mHTT-CaM PPI inh 66* and Pf apPOL inh -3.
For CCCC(=O)Nc1ccc2c(c1)OCCO2 the results were mHTT-CaM PPI inh -2 and Pf apPOL inh 3.
`Cc1ccc(-c2nc3ccccc3s2)cc1NC(=O)c1ncn[nH]1` gave mHTT-CaM PPI inh 98* and Pf apPOL inh -4.
Cc1ccc(CNC(=O)CCc2ccc3[nH]ccc3c2)cc1 was read as mHTT-CaM PPI inh 9 and Pf apPOL inh -4.
CC(=O)NCc1cnn(-c2ccc(C(=O)Nc3cccc(C)c3)cc2)c1 was read as mHTT-CaM PPI inh 18 and Pf apPOL inh 0.
For CC(=O)c1ccc2c(c1)C1C=CCC1C(c1cc3c(cc1Br)OCO3)N2 (stereo not drawn) the results were mHTT-CaM PPI inh 28 and Pf apPOL inh -3.
Screening CNc1nnc(-c2nnc(C)o2)c2ccccc12 returned mHTT-CaM PPI inh 19 and Pf apPOL inh 2.
For CCCN(CCC)S(=O)(=O)c1ccc(C(=O)NNC(=S)Nc2ccc(Cl)c(Cl)c2)cc1 the results were Pf apPOL inh -28.
For NC(=O)c1c(NC(=O)c2cccs2)sc2c1CCCC2 the results were mHTT-CaM PPI inh -2 and Pf apPOL inh -3.
CCn1cc2c3c(cccc31)CN(C(=O)CCc1ccc(OC)cc1)CC2 was read as mHTT-CaM PPI inh 58* and Pf apPOL inh -4.
`CC1(C)C2CCC1(C)C(OCC(O)CN1CCCCC1)C2` (stereo not drawn) gave mHTT-CaM PPI inh -4 and Pf apPOL inh -2.
`O=C(NCCc1cccs1)c1cccc(N2CCNC(c3ccccc3)C2)n1` (stereo not drawn) gave mHTT-CaM PPI inh 87* and Pf apPOL inh 34.
Screening COc1ccc(N=C2C(=O)Nc3cc(Br)c(C)cc32)cc1 returned mHTT-CaM PPI inh 66* and Pf apPOL inh -3.
Screening CC(C)S(=O)(=O)c1cccc(-c2nnc(NC(=O)c3ccc4c(c3)CCCC4)o2)c1 returned mHTT-CaM PPI inh 51* and Pf apPOL inh -18.
`CC(=O)N1N=C(c2ccc(Br)cc2)CC1c1ccc(N(C)C)cc1` (stereo not drawn) gave mHTT-CaM PPI inh 74* and Pf apPOL inh -10.
For CCOCC(=O)N1CCc2cn(CC)c3cccc(c23)C1 the results were mHTT-CaM PPI inh 28 and Pf apPOL inh -4.
For O=C(NC(c1ccc(Cl)cc1)c1ccc2cccnc2c1O)c1ccccc1 (stereo not drawn) the results were mHTT-CaM PPI inh 100* and Pf apPOL inh -2.
`FC(F)(F)c1cccc(-c2nnc(-c3ccc(Oc4cc(Cl)cc(Cl)c4)o3)o2)c1` gave Pf apPOL inh 0.
For O=C(c1ccc(OCC2CCCN(C(=O)C3CCCCC3)C2)cc1)N1CCCCC1 (stereo not drawn) the results were mHTT-CaM PPI inh 16 and Pf apPOL inh -5.
Screening O=C(NCc1ccccc1F)c1cc2n(n1)CCCN(Cc1ccc(Cl)cc1)C2=O returned mHTT-CaM PPI inh 6 and Pf apPOL inh 0.
For COc1ccccc1N(CC(=O)Nc1ccccc1F)S(=O)(=O)c1ccc(C)cc1 the results were mHTT-CaM PPI inh -1 and Pf apPOL inh -8.
O=S(=O)(NCC(c1ccsc1)N1CCOCC1)c1cccs1 (stereo not drawn) was read as mHTT-CaM PPI inh -23 and Pf apPOL inh -3.
Cc1ccc(C2CC(C(F)(F)F)n3nc(C(=O)NCCc4ccccc4)cc3N2)cc1 (stereo not drawn) was read as mHTT-CaM PPI inh 39 and Pf apPOL inh 5.
For COc1ccc(-c2[nH]ncc2Oc2ccccc2)c(O)c1 the results were mHTT-CaM PPI inh 35 and Pf apPOL inh -9.
Screening O=C1Nc2ccc(Br)cc2C12NN=C(c1ccccc1)S2 (stereo not drawn) returned mHTT-CaM PPI inh 100* and Pf apPOL inh 0.
`CCOC(=O)N1CCC(NC(=O)C2CCN(c3cc(=O)n(C)c(=O)n3C)CC2)CC1` gave mHTT-CaM PPI inh 26 and Pf apPOL inh 0.
Cc1cc(-c2nc3ccccc3o2)ccc1NC(=O)C1CC1 was read as mHTT-CaM PPI inh 0 and Pf apPOL inh -4.
`COc1ccc(NC(=O)c2cnn3c2NC(c2cccs2)CC3C(F)(F)F)cc1OC` (stereo not drawn) gave mHTT-CaM PPI inh 29 and Pf apPOL inh 0.
COc1ccc2c(c1C)OC(=Cc1ccco1)C2=O was read as mHTT-CaM PPI inh 16 and Pf apPOL inh 2.
For Cn1nc(C(=O)NCc2ccc3c(c2)OCO3)c2c1CCN(C(=O)c1ccc(F)cc1)C2 the results were mHTT-CaM PPI inh 51* and Pf apPOL inh -14.
Screening COc1ccc(S(=O)(=O)NCc2ccc(S(N)(=O)=O)cc2)cc1 returned mHTT-CaM PPI inh -2 and Pf apPOL inh -5.
Screening O=C(c1ccco1)N1CCCC(c2ccnc(Nc3ccc(F)cc3)n2)C1 (stereo not drawn) returned mHTT-CaM PPI inh -3 and Pf apPOL inh -3.
`CNc1cc(Nc2ccc(C)cc2)c2c3c(onc13)-c1ccccc1C2=O` gave mHTT-CaM PPI inh 95* and Pf apPOL inh 2.
`O=C(O)CCCN1C(=O)C(=O)C(=C(O)c2ccccc2)C1c1ccccc1` (stereo not drawn) gave mHTT-CaM PPI inh 1 and Pf apPOL inh 1.
Screening O=C(C1CCCC1)N1CCN(c2nc(CN3CCCCCC3)cs2)CC1 returned mHTT-CaM PPI inh 16 and Pf apPOL inh 4.
For O=C(c1cc(-c2ccco2)[nH]n1)N1CCN(C(=O)C2CC2c2ccccc2)CC1 (stereo not drawn) the results were mHTT-CaM PPI inh 6 and Pf apPOL inh -8.
`CCC(C)c1ccc(NC(=O)COc2ccccc2OC)cc1` (stereo not drawn) gave mHTT-CaM PPI inh -57 and Pf apPOL inh -3.
For COc1cccc(-c2nc(C3CCN(C(=O)c4cccc(C)c4)CC3)no2)c1 the results were mHTT-CaM PPI inh 6 and Pf apPOL inh 6.
For CCCc1cc(C2CCCN2C(=O)c2cc(-c3ccc4c(c3)OCO4)on2)no1 (stereo not drawn) the results were mHTT-CaM PPI inh -8 and Pf apPOL inh 5.
`Cc1cccc(NC(=O)N2CCc3[nH]cnc3C2c2ccncc2)c1` (stereo not drawn) gave mHTT-CaM PPI inh -6 and Pf apPOL inh -1.
`O=C(Nc1ncn[nH]1)c1ccc2nc(-c3ccco3)c(-c3ccco3)nc2c1` gave mHTT-CaM PPI inh 34 and Pf apPOL inh 8.
Screening O=C1Nc2ccc(Br)cc2/C1=C/c1cccs1 returned mHTT-CaM PPI inh 58* and Pf apPOL inh 1.
Screening CN(C)c1ccc(NC2=C(n3nnc4ccccc43)C(=O)c3ccccc3C2=O)cc1 returned mHTT-CaM PPI inh 51* and Pf apPOL inh -9.
For Cn1cc(CN2CCC(C(=O)NCCN3CCCCC3)CC2)c2cc(Cl)ccc21 the results were mHTT-CaM PPI inh 1 and Pf apPOL inh 1.
CCOc1ccc(C(=O)N2CCc3c(c(C(=O)NCc4ccc(F)cc4)nn3C)C2)cc1 was read as mHTT-CaM PPI inh -9 and Pf apPOL inh -10.
For COc1cc(-c2c(C#N)c(N)nc(SC)c2C#N)cc(OC)c1OC the results were mHTT-CaM PPI inh -2 and Pf apPOL inh 0.
`CCOc1ccc(C(=O)Nc2c3c(nn2-c2ccc(F)cc2)CS(=O)(=O)C3)cc1OCC` gave mHTT-CaM PPI inh 18 and Pf apPOL inh 3.
